# Bioassay records deposited in PubChem by National Center for Advancing Translational Sciences (NCATS).
# Rows were chosen to be rich in hits. Some 21% of all compounds tested hit in one or more screens of this group.
# Pf growth 48h = Primary qHTS for delayed death inhibitors of the malarial parasite plastid, 48 hour incubation. Potency, µM (highest dose often 28.7 µM), usual class: inhibitors. AID 504832, 2011. hit rate 5.9% among 310,000. P. falciparum luciferase growth in erythrocytes, 48 h
#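 Luciferase-expressing P. falciparum in infected erythrocytes (2% hematocrit, 0.1% parasitemia final) in RPMI 1640/0.5% Albumax were exposed to compound for 48 hours at 37 C, 5% CO2; growth read as luminescence.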
# Sm TGR inh = qHTS Assay for the Inhibitors of Schistosoma Mansoni Peroxiredoxins; Schistosoma mansoni thioredoxin glutathione reductase (TGR), Q962Y6; purified TGR, DTNB reduction, TNB absorbance 405 nm; Potency, µM (titrated, usually from 114 µM), actives largely listed as inhibitors; hit rate 3% among 360,000; further: nearly all actives have a fitted effect of over 60% in size
#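 Kinetic colorimetric format: TGR-catalysed, NADPH-driven DTNB reduction monitored via TNB absorbance. Enzyme dispensed at 20 nM; compound exposure 15 min at room temperature before reaction start.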
# Pf growth 96h = Primary qHTS for delayed death inhibitors of the malarial parasite plastid, 96 hour incubation | P. falciparum luciferase reporter growth, 96 h | Potency, µM (highest dose often 28.7 µM), usual class: inhibitors | hit rate 6.9% among 320,000
#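 Cell-based qHTS: luciferase-tagged P. falciparum in erythrocytes (2% hematocrit, 0.05% parasitemia final) incubated with compounds for 96 hours, 37 C, 5% CO2; luciferase detection reagent then added and luminescence measured.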
# Cycloheximide cs = Cycloheximide Counterscreen for Small Molecule Inhibitors of Shiga Toxin. cell reporter, cycloheximide protein synthesis inhibition counterscreen. max response, %. hit rate 12% among 300,000. AID 2314, 2010; in the data active means max response mostly above about 13%, no sharp cut-off; inactive means mostly below about 14%; further: read at 38.3 µM for the half of the compounds with a filed dose
# NS1 inh = qHTS Assay for Inhibitors of Influenza NS1 Protein Function; AID 2326, 2010; Potency, µM (highest dose often 46.1 µM); hit rate 0.4% among 270,000; calls by dose curve; further: actives are rising curves; nearly all actives have a fitted effect of over 50% in size
#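 Compounds were scored for reversing the slow growth caused by influenza A NS1 in S. cerevisiae, measured by optical density at 600 nm. Assay medium contained 2% galactose at pH 6.0; NS1-free yeast of the same strain were the positive control.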
# Shiga inhibitor = A qHTS for Small Molecule Inhibitors of Shiga Toxin | Vero cells, Shiga toxin protein synthesis inhibition reporter | inhibition, % at 38.7 µM | hit rate 9.2% among 290,000; in the data active means inhibition mostly above about 28%, no sharp cut-off; inactive means mostly below about 43%
# Hits are given with their value; n = inactive; u = inconclusive; x = no result shown. Unless noted, the call rests on the fitted dose curve; in most records, active means well fitted curve in the direction sought with a large enough effect; inconclusive means small, poorly fitted or top-dose-only effect, or another doubt; inactive means no such curve, though single readings can be large; an effect the other way counts as inactive or inconclusive.
SMILES,Pf growth 48h,Sm TGR inh,Pf growth 96h,Cycloheximide cs,NS1 inh,Shiga inhibitor
Cc1cccc(C)c1NC(=O)CN(C)C(=O)c1ccc2c(=O)n3c(nc2c1)CCC3,n,n,u,x,x,x
CC(/C=C/c1ccccc1)=N\NC(=O)c1cc(C)[nH]n1,n,n,u,36,x,n
CCO[C@H]1OC(C(=O)N2CCN(Cc3ccc4c(c3)OCO4)CC2)=C[C@@H](c2ccc(C(F)(F)F)cc2)[C@@H]1CCCO,u,n,1.5µM,n,n,n
Cc1cccc(NC(=O)CCc2c(C)nn(-c3ccc(N4CCCCC4)nn3)c2C)c1,n,n,u,40.6,n,72.5
Cc1ccc(S(=O)(=O)N2CCN(C(=O)COc3ccc(Br)cc3)CC2)cc1,13µM,n,u,x,x,x
COC(=O)c1ccccc1NC(=O)Cc1nc(-c2ccc(OC)cc2)no1,x,n,x,x,x,x
CCn1c(CNC(=O)c2ccccc2Cl)cc2ccccc21,n,n,n,n,n,n
O=C(CCS(=O)(=O)c1cc2c3c(c1)CCN3C(=O)CC2)Nc1cccc(Br)c1,x,n,x,x,x,x
COc1cccc(NC(=S)NCc2ccncc2)c1,n,u,8.3µM,n,n,n
Cc1cc(NS(=O)(=O)c2ccc(NC(=O)COc3ccc(Cl)cc3)cc2)nc(C)n1,x,n,x,x,x,x
CN(C)c1cc[n+](Cc2c(Cl)cccc2Cl)cc1,4.7µM,n,0.37µM,n,n,n
CC(=O)c1ccc(NC(=O)c2cc(C)no2)cc1,n,n,n,n,n,n
O=C(NC(=S)Nc1cccnc1Cl)c1ccc(Cl)cc1,n,n,n,49.8,n,114.2
O=C(Nc1ccon1)c1sc2cc(Cl)ccc2c1Cl,u,n,n,n,n,n
COc1ccc(C2CC(c3ccc(Cl)cc3)=NN2C(C)=O)cc1 (stereo not drawn),n,n,u,34.2,n,29.6
CC(=O)c1c(C)[nH]c(C(=O)CN2CCN(S(=O)(=O)c3ccccc3)CC2)c1C,n,44.7µM,n,x,x,x
CCN1C(=O)c2cccc3c(S(=O)(=O)NCc4ccco4)ccc1c23,n,39.8µM,u,23.1,n,18.4
C=CCN1C(=O)/C(=C/c2cccs2)C(=O)NC1=S,n,10µM,n,n,n,n
Nc1nonc1C(=O)N/N=C/c1cc2c(cc1[N+](=O)[O-])OCO2,n,n,n,n,n,n
O=C(c1cccc(N2C(=O)C3CC=CCC3C2=O)c1)N1CCCCCC1 (stereo not drawn),n,n,0.17µM,n,n,n
COc1cccc(NC(=S)Nc2cccc3ccccc23)c1,n,n,n,85,u,110
O=C(CSc1ncn[nH]1)c1ccc2c(c1)OCO2,n,n,n,14,n,n
COc1ccc(N(Cc2cccs2)C(=O)c2ccc(OC)c(Cl)c2)cc1,x,n,x,x,x,x
Cc1ccccc1-c1cc(=O)c2c(O)cccc2o1,n,n,n,22,n,28
Cc1ccc(-c2csc(Cc3nc(-c4ccc5c(c4)CCC(=O)N5)cs3)n2)cc1,n,n,n,n,n,n
SMILES,Pf growth 48h,Sm TGR inh,Pf growth 96h,Cycloheximide cs,NS1 inh,Shiga inhibitor
Cc1ccc(OCCn2cc(/C=C(\C#N)C(=O)NCC3CCCO3)c3ccccc32)cc1 (stereo not drawn),10.4µM,n,n,n,u,n
Cc1ccccc1C(=O)Nc1cccc(NC(=O)c2cccnc2)c1,n,n,n,n,n,n
Cc1cc2nccc(-c3cccnc3)n2n1,n,n,n,n,x,n
Cc1c(C)c(C)c(S(=O)(=O)Nc2ccc3[nH]c(=O)[nH]c3c2)c(C)c1C,n,n,n,n,n,n
CC(=O)NC(C)CCc1ccccc1 (stereo not drawn),n,n,n,n,n,n
Cc1cccc(C)c1NC(=S)NC(=O)CCc1ccccc1,u,u,u,n,n,n
COc1ccc(C(CNC(=O)C(C)Oc2ccc(Br)cc2)N2CCCC2)cc1 (stereo not drawn),11.7µM,n,u,x,x,x
CCS(=O)(=O)n1nc(-c2ccccc2)cc1N,x,n,1.3µM,n,u,n
Cc1cc(N2CCCCC2)nc2ccccc12,n,n,n,11.3,n,n
Cc1ccc(C2C=C(c3ccccc3)Nc3nc(NS(=O)(=O)c4ccccc4)nn32)cc1 (stereo not drawn),x,35.5µM,x,x,x,x
